Data as given in the supplement of paper PMC8728848.
The full list was thinned out, with the strongest signals kept by preference.

How the values were obtained:
Experiment in all cases: glycan array binding signal (z-score within array); higher = stronger binding
Settings in all cases: glycan notation: IUPAC condensed, linker removed
[1] = target: Fuc(a1-2)Gal(b1-3)GalNAc(b1-3)Gal(b1-4)Glc
Procedure, shortened: (§1)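 Glycan array data came from 3228 arrays in the Consortium for Functional Glycomics database, and only arrays with an available protein sequence were kept. Glycan names were put into IUPAC-condensed notation, and columns mapping to the same glycan were averaged. The binding signal is a within-array Z-score, averaged across arrays of one protein sequence run at different concentrations or buffers and across linkers. A negative Z-score can be read as non-binding.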

[2] = target: Fuc(a1-2)[Gal(a1-3)]Gal(b1-4)[Fuc(a1-3)]GlcNAc
Procedure, shortened: as §1

[3] = target: Fuc(a1-2)[GalNAc(a1-3)]Gal(b1-4)Glc
Procedure, shortened: as §1

[4] = target: Fuc(a1-4)GlcNAc
Procedure, shortened: as §1

[5] = target: Gal(a1-3)Gal(b1-4)GlcNAc
Procedure, shortened: as §1

[6] = target: Gal(b1-3)GalNAc(b1-3)Gal(b1-4)Glc
Procedure, shortened: as §1

[7] = target: Gal(b1-4)GalNAc(a1-3)[Fuc(a1-2)]Gal(b1-4)GlcNAc
Procedure, shortened: as §1

[8] = target: Gal(b1-4)GlcNAc(b1-3)Gal(b1-4)Glc
Procedure, shortened: as §1

[9] = target: Gal6S(b1-4)Glc6S
Procedure, shortened: as §1

[10] = target: GalNAc(a1-3)Gal
Procedure, shortened: as §1

[11] = target: GlcNAc(b1-3)[GlcNAc(b1-4)][GlcNAc(b1-6)]GlcNAc
Procedure, shortened: as §1

[12] = target: GlcNAc(b1-4)[GlcNAc(b1-6)]GalNAc
Procedure, shortened: as §1

[13] = target: Man(a1-2)Man(a1-3)[Man(a1-3)[Man(a1-6)]Man(a1-6)]Man(b1-4)GlcNAc(b1-4)GlcNAc
Procedure, shortened: as §1

[14] = target: Neu5Ac(a2-3)Gal(b1-4)[Fuc(a1-3)]GlcNAc
Procedure, shortened: as §1

[15] = target: Fuc(a1-2)[Gal(a1-4)]Gal(b1-4)GalNAc
Procedure, shortened: as §1

[16] = target: Fuc(a1-3)GlcNAc
Procedure, shortened: as §1

[17] = target: Gal(b1-3)[Fuc(a1-4)]GlcNAc(b1-3)Gal(b1-4)[Fuc(a1-3)]GlcNAc
Procedure, shortened: as §1

[18] = target: Gal(b1-4)GlcNAc(b1-2)Man(a1-3)[Gal(b1-4)GlcNAc(b1-2)Man(a1-6)]Man(b1-4)GlcNAc(b1-4)GlcNAc
Procedure, shortened: as §1

[19] = target: Gal3S(b1-4)Glc6S
Procedure, shortened: as §1

[20] = target: Gal3S6S(b1-4)GlcNAc
Procedure, shortened: as §1

[21] = target: Gal3S6S(b1-4)GlcNAc6S
Procedure, shortened: as §1

[22] = target: GlcNAc(b1-3)Gal
Procedure, shortened: as §1

[23] = target: GlcNAc(b1-4)Gal(b1-4)GlcNAc
Procedure, shortened: as §1

[24] = target: Man(a1-2)Man(a1-3)[Man(a1-6)]Man(a1-6)[Man(a1-2)Man(a1-3)]Man(b1-4)GlcNAc(b1-4)GlcNAc
Procedure, shortened: as §1

[25] = target: Man(b1-4)GlcNAc
Procedure, shortened: as §1

[26] = target: Neu5Ac(a2-3)Gal(b1-3)GlcNAc
Procedure, shortened: as §1

[27] = target: Neu5Ac(a2-3)Gal(b1-3)GlcNAc(b1-3)Gal(b1-4)GlcNAc
Procedure, shortened: as §1

[28] = target: Neu5Ac(a2-3)Gal(b1-4)[Fuc(a1-3)]GlcNAc(b1-3)Gal
Procedure, shortened: as §1

[29] = target: Neu5Ac(a2-6)Gal(b1-4)GlcNAc
Procedure, shortened: as §1

[30] = target: Neu5Gc(a2-6)Gal(b1-4)GlcNAc
Procedure, shortened: as §1

B1: Alpha-agglutinin (Saccharomyces cerevisiae) (protein)
chain: MFTFLKIILWLFSLALASAININDITFSNLEITPLTANKQPDQGWTATFDFSIADASSIREGDEFTLSMPHVYRIKLLNSSQTATISLADGTEAFKCYVSQQAAYLYENTTFTCTAQNDLSSYNTIDGSITFSLNFSDGGSSYEYELENAKFFKSGPMLVKLGNQMSDVVNFDPAAFTENVFHSGRSTGYGSFESYHLGMYCPNGYFLGGTEKIDYDSSNNNVDLDCSSVQVYSSNDFNDWWFPQSYNDTNADVTCFGSNLWITLDEKLYDGEMLWVNALQSLPANVNTIDHALEFQYTCLDTIANTTYATQFSTTREFIVYQGR
With B1 the “glycan array binding signal (z-score)” value [1] was 6.41, the “glycan array binding signal (z-score)” value [2] was -0.112 and the “glycan array binding signal (z-score)” value [3] was 0.558. The “glycan array binding signal (z-score)” value [4] was -0.216, the “glycan array binding signal (z-score)” value [5] was -0.248 and the “glycan array binding signal (z-score)” value [6] was 8.68. The “glycan array binding signal (z-score)” value [7] was 0.014, the “glycan array binding signal (z-score)” value [8] was 3.24 and the “glycan array binding signal (z-score)” value [9] was 0.122. The “glycan array binding signal (z-score)” value [10] was -0.162, the “glycan array binding signal (z-score)” value [11] was 0.203 and the “glycan array binding signal (z-score)” value [12] was 5.52. For the same binder, the “glycan array binding signal (z-score)” value [13] was -0.251 and the “glycan array binding signal (z-score)” value [14] was -0.258.

B2: FBG5 (Homo sapiens), Q8NI29 (protein)
chain: MGASVSRGRAARVPAPEPEPEEALDLSQLPPELLLVVLSHVPPRTLLGRCRQVCRGWRALVDGQALWLLILARDHGATGRALLHLARSCQSPARNARPCPLGRFCARRPIGRNLIRNPCGQEGLRKWMVQHGGDGWVVEENRTTVPGAPSQTCFVTSFSWCCKKQVLDLEEEGLWPELLDSGRIEICVSDWWGARHDSGCMYRLLVQLLDANQTVLDKFSAVPDPIPQWNNNACLHVTHVFSNIKMGVRFVSFEHRGQDTQFWAGHYGARVTNSSVIVRVRLS
For B2, the “glycan array binding signal (z-score)” value [1] was -0.166, the “glycan array binding signal (z-score)” value [15] was -0.19 and the “glycan array binding signal (z-score)” value [3] was 0.967. The “glycan array binding signal (z-score)” value [16] was 0.417, the “glycan array binding signal (z-score)” value [17] was -0.217 and the “glycan array binding signal (z-score)” value [18] was -0.102. The “glycan array binding signal (z-score)” value [19] was 0.206, the “glycan array binding signal (z-score)” value [20] was -0.009 and the “glycan array binding signal (z-score)” value [21] was 2.32. The “glycan array binding signal (z-score)” value [9] was 0.548, the “glycan array binding signal (z-score)” value [22] was -0.119 and the “glycan array binding signal (z-score)” value [23] was -0.095. The “glycan array binding signal (z-score)” value [24] was -0.112, the “glycan array binding signal (z-score)” value [25] was -0.205 and the “glycan array binding signal (z-score)” value [26] was -0.161. The “glycan array binding signal (z-score)” value [27] was -0.162, the “glycan array binding signal (z-score)” value [14] was -0.231 and the “glycan array binding signal (z-score)” value [28] was -0.244. For the same binder, the “glycan array binding signal (z-score)” value [29] was -0.219 and the “glycan array binding signal (z-score)” value [30] was -0.248.
